NS1 function inh: inhibitors of influenza NS1 protein function. Potency, µM (series often up to 46.1 µM). AID 2326. 270,000 compounds, 0.4% hits; note: actives are rising curves; nearly all actives have a fitted effect of over 50% in size
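Read-out: OD600 growth recovery of NS1-expressing budding yeast. Cells grown overnight at 30C in -URA glucose medium, washed, resuspended and diluted 1:100 in 2% galactose assay medium, pH 6.0. Same strain lacking NS1 served as positive control.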
CHX counter: affects cycloheximide protein synthesis inhibition readout, counter-screen; 300,000 compounds, 12% hits; cell reporter, cycloheximide protein synthesis inhibition counterscreen; max response, %; AID 2314; in the data active = max response mostly above about 13%, no sharp cut-off; inactive = mostly below about 14%; note: read at 38.3 µM for the half of the compounds with a filed dose
SARS PLpro yeast: inhibitors of SARS-CoV papain-like protease in yeast; S. cerevisiae expressing SARS-CoV PLpro, growth rescue; Potency, µM (highest dose often 32.9 µM), usual class: activators; 330,000 compounds, 0.19% hits; note: nearly all actives have a fitted effect of over 55% in size
Pf growth 48h: P. falciparum growth inhibition at 48 hours (one generation). P. falciparum luciferase growth in erythrocytes, 48 h. Potency, µM (doses to about 28.7 µM), usual class: inhibitors. 310,000 compounds, 5.9% hits. AID 504832; active = well fitted inhibition curve with a large enough effect; inconclusive = small, poorly fitted or top-dose-only effect, or another doubt; inactive = no such curve, though single readings can be large or run the other way
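Compounds are pin-transferred into medium, infected erythrocytes (2% hematocrit, 0.1% parasitemia final) are added, and plates sit one parasite generation at 37 C in 5% CO2. Detection reagent is then added and luminescence measured.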
Pf growth 96h: P. falciparum growth inhibition at 96 hour, primary screen for plastid delayed-death inhibitors; P. falciparum luciferase reporter growth, 96 h; Potency, µM (titrated, usually from 28.7 µM), hits mostly inhibitors; 320,000 compounds, 6.9% hits; active = well fitted inhibition curve with a large enough effect; inconclusive = small, poorly fitted or top-dose-only effect, or another doubt; inactive = no such curve, though single readings can be large or run the other way
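P. falciparum expressing integrated firefly luciferase, in erythrocytes at 2% hematocrit, 0.05% parasitemia, incubated with compounds 96 h at 37 C, 5% CO2. Growth inhibition read as loss of luminescence; two-generation exposure targets delayed-death apicoplast inhibitors.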
Shiga inhibitor: blocks Shiga toxin action in Vero cells | Vero cells, Shiga toxin protein synthesis inhibition reporter | 290,000 compounds, 9.2% hits | AID 2315 | inhibition, % at 38.7 µM; in the data active = inhibition mostly above about 28%, no sharp cut-off; inactive = mostly below about 43%
A number is an active result; – = inactive; ? = inconclusive; · = not tested or not shown; + = active, no number; [ ] = remark or other dose. Sampled rows, rich in hits. Any-hit rate of the full collection: about 21%. Unless noted, calls come from the whole dose curve.

SMILES | NS1 function inh | CHX counter | SARS PLpro yeast | Pf growth 48h | Pf growth 96h | Shiga inhibitor
CCN(CC)S(=O)(=O)c1ccc(C(=O)Nc2ccc(OCC(=O)N3CCOCC3)cc2)cc1 | – | – | – | ? | 0.37µM | –
CCOC(=O)C1CCN(C2=C(NS(=O)(=O)c3ccc(Br)cc3)C(=O)c3ccccc3C2=O)CC1 | – | 16 | – | ? | ? | –
Nc1cc(N)nc(SCC(=O)Nc2cc(S(=O)(=O)N3CCOCC3)ccc2Cl)n1 | – | – | – | – | ? | –
CC(C)N(C(=O)C(=O)c1cccn1-c1ccccc1C#N)C(C)C | – | – | – | · | – | –
CN(C)CCOc1ccccc1Cc1ccccc1 | – | – | – | ? | ? | –
O=C(Nc1ccc2nc(-c3cccnc3)[nH]c2c1)c1ccccc1F | – | 15 | – | ? | – | –
CCOC(=O)C1(Cc2ccccc2C)CCCN(C(=O)CCC(=O)OC)C1 (stereo not given) | – | – | – | – | ? | –
CCCCNC(=S)Nc1ccc(F)cc1 | – | – | – | – | – | –
CSc1ccccc1NC(=O)c1cc(CC(C)C)on1 | – | 62 | – | – | – | 69
Cc1ccc(OCC(=O)NC2CCSc3ccccc32)cc1 (stereo not given) | · | · | – | – | – | ·
O=C(NCCCn1cccn1)c1cc(COc2ccc(F)cc2Cl)on1 | – | 19 | – | – | – | 22
Nc1c(C(=O)NCCc2ccc(Cl)cc2)sc2ccc(S(=O)(=O)N3CCCCC3)cc12 | ? | – | – | 10.4µM | ? | –
COC(=O)c1ccc(C(=O)NC(=S)Nc2nc3c(s2)CC(C)CC3)cc1 (stereo not given) | – | 27 | – | – | – | –
CCOC(=O)C1=C(c2ccccc2)NC(SC)=C(C#N)C1c1cccnc1 (stereo not given) | – | – | – | ? | 11.7µM | –
CC(C)(C)c1nc(-c2ccccc2)nc2c1OCCC2 | · | · | – | – | – | ·
CN(C(=O)COc1cc(C(F)(F)F)nn1C)c1ccccc1 | – | – | – | – | – | –
CC(=O)Nc1ccc(NC(=O)c2ccc(S(=O)(=O)N(C)c3ccccc3)cc2)cc1 | · | · | – | 13.1µM | ? | ·
CCCCOc1ccc(C(=O)Nc2ccc(OCC(=O)N3CCOCC3)cc2)cc1 | – | 26 | – | – | ? | 51
Cc1ccc(F)cc1NC(=O)N1CCN(c2ccnc3cc(Cl)ccc23)CC1 | – | – | – | ? | 6.57µM | –
COc1ccc2cc(C3(C)NC(=O)N(CC(=O)N4CCCCC4)C3=O)ccc2c1 (stereo not given) | · | · | – | · | · | ·
Cc1cc(C(F)(F)F)nc(-n2cc(-c3cccc(N)c3)nn2)n1 | – | – | – | – | ? | –
CCC(C)NC(=O)CCn1c(=O)c2cccn2c2ccc(F)cc21 (stereo not given) | – | – | – | – | – | –
COC(=O)c1ccc(NC(=O)c2cn(-c3ccccc3)nc2-c2ccncc2)cc1 | – | – | – | 12µM | ? | –
COc1ccc(NC(=O)c2ccc3c(c2)n(C)c(=O)n3C)cc1 | – | – | – | – | ? | –
COc1c(/C=N/NC(N)=S)c(C)nn1-c1ccccc1 | – | – | – | – | – | –
SMILES | NS1 function inh | CHX counter | SARS PLpro yeast | Pf growth 48h | Pf growth 96h | Shiga inhibitor
CC1CC(C)CN(C(=S)Nc2ccc(SC(F)F)cc2)C1 (stereo not given) | – | – | – | – | – | –
CC(=O)c1ccccc1NC(=O)C1CCCN(C(=O)c2ccc(Cl)cc2)C1 (stereo not given) | · | · | – | – | – | ·
CC(CCc1ccco1)NC(=O)CSc1cc(=O)n(C)c2ccccc12 (stereo not given) | – | – | – | – | 4.15µM | –
O=C(/C=C/c1ccc(Cl)c([N+](=O)[O-])c1)Nc1cccnc1 | – | – | – | ? | ? | –
CCOc1ccc(-c2noc(-c3ccncc3)n2)cc1OCC | – | – | – | – | – | –
COc1ccccc1N1CCN(S(=O)(=O)c2ccc3nc(-c4ccccc4)[nH]c3c2)CC1 | – | – | – | – | 2.9µM | –
COc1cc(/C=N/OCC(=O)NC2CCCCC2)ccc1OCc1ccccc1 | – | 55 | – | – | ? | 152
O=C(C1CCCC1)N1CCC(CC2CC(c3ccc(Cl)cc3)=NO2)(C(=O)NCC2CCCCC2)CC1 (stereo not given) | – | – | – | ? | 1µM | –
O=C(Oc1ccc(NC2=C(Cl)C(=O)c3ccccc3C2=O)cc1)c1ccc([N+](=O)[O-])cc1 | – | 18 | – | – | – | –
Cc1ccc(SCC(=O)N2N=CCC2c2ccccc2)cc1 (stereo not given) | – | 23.8 | – | ? | – | –
O=C(NCc1nc2ccccc2[nH]1)C1=C[C@H](C2CC2)C[C@H](OCc2ccc(CO)cc2)O1 | – | – | – | ? | ? | –
O=C(COc1ncnc2ccccc12)NCC1CCCO1 (stereo not given) | – | – | – | – | – | –
COc1ccc(C(=O)Nc2ccc3c(c2)nc(CN2CCCC2)n3C)cc1 | · | – | – | – | – | –
CCc1cc(-c2n[nH]c(C)c2-c2nc3ccccc3n2C)c(O)c(CN2CCN(C)CC2)c1O | – | – | – | 12µM | – | –
O=C(CN1CCOCC1)N/N=C/c1ccc(C(=O)O)cc1 | · | 53 | – | – | – | 85
CS(=O)(=O)c1nc(S(=O)(=O)c2ccc(Cl)cc2)c(N2CCC3(CC2)OCCO3)s1 | – | – | – | – | 2.9µM | –
CCS(=O)(=O)N1Cc2ccccc2CC1C(=O)Nc1cccc(S(=O)(=O)N(C)C)c1 (stereo not given) | – | – | – | ? | ? | –
O=C(Nc1ccc(OCC(=O)N2CCOCC2)cc1)c1cncc(Br)c1 | – | – | – | – | ? | –
COc1ccccc1NS(=O)(=O)c1ccc(C(=O)NCC2(N(C)C)CCCCC2)cc1 | · | · | – | ? | ? | ·
Cc1ccc(NC(=O)c2csc(-c3ccccc3)c2C)cc1 | – | 53.9 | – | – | – | 199.0
CC(=O)c1ccc(NC(=O)c2ccn[nH]2)cc1 | – | 35 | – | – | – | 65
CC1CCN(C(C)C(=O)Nc2cc(S(=O)(=O)N3CCCCC3)ccc2Cl)CC1 (stereo not given) | · | · | – | 12µM | 9.3µM | ·
O=C(CSc1ccc(Cl)cc1)N/N=C/c1cccnc1 | · | – | – | ? | ? | –
FCCCOc1ccc(-c2ccnc(-c3ccccc3)n2)cc1 | – | 27.7 | – | – | – | 81.0
O=C(Cc1ccc(-c2ccccc2)cc1)NCCN1CCOCC1 | – | – | ? | – | – | –
CC(=O)c1c(C)[nH]c(C(=O)OCC(=O)NCCc2ccc(F)cc2)c1C | – | – | – | ? | ? | –
CCOc1cc(/C=N/NC(=O)c2ccc3c(c2)OCCO3)cc(Br)c1O | – | 12.2 | – | – | – | 76.9

Source: PubChem BioAssay
